Results as given in the supplement of paper PMC6555819.

How the values were obtained:
Assay in all cases: PBM binding z-score (relative to random genomic background probes); higher = stronger binding; sequences stand for … in GC…GCGATTGACAGCGTAGAATGAAGG
[1] = tested on: FXR:RXRa (NR concentration 270 nM, RXRa partner concentration 90 nM)
Method in brief: (§1)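 Custom Agilent 4×180K protein-binding microarrays carried double-stranded probes. Their 34-nt variable regions held direct-repeat seeds, single-nucleotide variants, half-site ablations and random human genomic background sequences. Arrays were incubated 1 h with ligand-free nuclear receptor dimers in PBS pH 7.4, 2% milk, 0.02% Triton X-100, 1 mM DTT, 0.2 mg/mL BSA and 0.4 mg/ml salmon testes DNA. Antibodies against each partner (one per run) detected binding, and scanned fluorescence was regression-normalized. Binding z-scores use random background probes as reference.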

[2] = tested on: LXRa:RXRa (NR concentration 270 nM, RXRa partner concentration 90 nM)
Method in brief: as §1

[3] = tested on: LXRa homodimer (NR concentration 270 nM)
Method in brief: as §1

[4] = tested on: LXRb:RXRa (NR concentration 270 nM, RXRa partner concentration 90 nM)
Method in brief: as §1

[5] = tested on: PPARa:RXRa (NR concentration 270 nM, RXRa partner concentration 90 nM)
Method in brief: as §1

[6] = tested on: PPARg:RXRa (NR concentration 180 nM, RXRa partner concentration 90 nM)
Method in brief: as §1

[7] = tested on: PPARg:RXRa 270nM:90nM, anti-RXR (NR concentration 270 nM, RXRa partner concentration 90 nM)
Method in brief: as §1

[8] = tested on: PPARg:RXRa 30nM:10nM, anti-RXR (NR concentration 30 nM, RXRa partner concentration 10 nM)
Method in brief: as §1

[9] = tested on: PPARg:RXRa 90nM:30nM, anti-RXR (NR concentration 90 nM, RXRa partner concentration 30 nM)
Method in brief: as §1

[10] = tested on: PPARg:RXRa DBDmut IVT, anti-RXR (DBD mutation: RXRa K156A/R161A, NR concentration 270 nM, RXRa partner concentration 90 nM)
Method in brief: as §1

[11] = tested on: PPARg:RXRa IVT, anti-PPARg (NR concentration 270 nM, RXRa partner concentration 90 nM)
Method in brief: as §1

[12] = tested on: PPARg homodimer (NR concentration 180 nM)
Method in brief: as §1

[13] = tested on: PXR:RXRa (NR concentration 270 nM, RXRa partner concentration 90 nM)
Method in brief: as §1

[14] = tested on: PXR homodimer (NR concentration 270 nM)
Method in brief: as §1

[15] = tested on: RARa:RXR (NR concentration 270 nM, RXRa partner concentration 90 nM)
Method in brief: as §1

[16] = tested on: RARa homodimer (NR concentration 270 nM)
Method in brief: as §1

[17] = tested on: RARb:RXRa (NR concentration 270 nM, RXRa partner concentration 90 nM)
Method in brief: as §1

Row | Sequence | PBM binding z-score [1] | PBM binding z-score [2] | PBM binding z-score [3] | PBM binding z-score [4] | PBM binding z-score [5] | PBM binding z-score [6] | PBM binding z-score [7] | PBM binding z-score [8] | PBM binding z-score [9] | PBM binding z-score [10] | PBM binding z-score [11] | PBM binding z-score [12] | PBM binding z-score [13] | PBM binding z-score [14] | PBM binding z-score [15] | PBM binding z-score [16] | PBM binding z-score [17]
1 | TCGAGTAGGTGACGGGGGCATTCAGGGATGAAGA | 2.66 | 2.37 | 0.394 | 4.6 | 3.82 | 5.16 | 5.26 | 3.32 | 4.67 | 5.39 | 6.13 | 2.07 | 3.15 | 1.91 | 2.63 | 0.214 | 2.45
2 | CCGAGTATGTTACGAGGGGGCATTCAGTGCGAAT | 1.03 | 4.44 | 0.955 | 3.9 | 2.28 | 0.244 | 1.45 | 0.332 | 1.29 | 1.52 | 1.95 | 1.3 | 3.07 | 4.74 | 2.27 | 0.735 | 1.15
3 | TCGAGTAGGATACGGGGGCATTCAGGGATGAAGA | 1.26 | 1.43 | 0.346 | 3.58 | 2.35 | 1.24 | 2.72 | 2.22 | 2.53 | 1.6 | 3.19 | 0.663 | 2.12 | 0.916 | 2.17 | 0.237 | 1.25
4 | CCGAGTAGGTTACGAGGGGGCATTCAGTGCGAAT | 2.35 | 6.98 | 1.84 | 6.35 | 3.42 | 2.22 | 3.3 | 1.24 | 2.55 | 4.8 | 4.49 | 2.04 | 5.02 | 6.02 | 3.43 | 0.391 | 2.2
5 | CCATGTAGGTTAAGGGGGTCATTCAGTTTGAAAG | 4.98 | 4.71 | 3.76 | 6.22 | 5.88 | 7.38 | 7.13 | 4.55 | 6.52 | 5.55 | 6.99 | 4.47 | 5.83 | 12.1 | 5.82 | 2.79 | 3.46
6 | CCGAGTAGGTTACGAGTGGGCATTCAGTGCGAAT | 0.0253 | 3.62 | -0.367 | 0.771 | 1.09 | 0.765 | 1.33 | -0.376 | 0.662 | 4.82 | 3.49 | 0.313 | 0.0829 | -0.15 | 0.124 | -0.322 | 0.921
7 | CCGAGTAGGTTGCGAGGGGGCATTCAGTGCGAAT | 1.26 | 2.94 | 0.489 | 4.71 | 2.73 | 0.173 | 1.85 | 0.127 | 1.53 | 1.37 | 2.13 | 0.668 | 3.67 | 4.85 | 2.34 | 0.292 | 1.57
8 | CAATGTAGGTTAAGGGGGTCATTCAGTTTGAAAG | 3.39 | 5.38 | 3.82 | 6.46 | 6.05 | 8.91 | 8.13 | 6.58 | 8.44 | 7.92 | 7.9 | 7.74 | 6.21 | 13.1 | 6.32 | 4.17 | 3.72
9 | CCGAGTAGGTTACGAGGGGGCCTTCAGTGCGAAT | 0.952 | 2.66 | 0.0596 | 3.94 | 2.44 | 1.5 | 2.53 | 0.553 | 1.8 | 4.2 | 4 | 1.59 | 1.73 | 0.533 | 1.56 | 0.0772 | 1.47
10 | TTGAGTAGGTTACGGGGGCATTCAGGGATGAAGA | 3.06 | 3.3 | 1.18 | 5.2 | 4.63 | 7.11 | 6.44 | 4.81 | 5.83 | 6.29 | 6.86 | 5.24 | 3.31 | 3.21 | 3.81 | 2.56 | 2.9
11 | CTATGTAGGTTAAGGGGGTCATTAAGTTTGAAAG | 4.76 | 4.56 | 2.21 | 5.86 | 6 | 8.78 | 7.7 | 5.93 | 8.13 | 7.49 | 7.73 | 3.7 | 5.89 | 12.5 | 5.37 | 1.68 | 3.58
12 | CCGAGTTGGTTACGAGGGGGCATTCAGTGCGAAT | 1.35 | 3.69 | 1.21 | 4.27 | 2.31 | -0.0841 | 0.784 | -0.706 | 0.481 | 0.938 | 1.51 | 1.98 | 3.41 | 7.65 | 2.14 | 0.677 | 1.31
13 | TCGAGTAGGTTACGGGGGCAGTCAGGGATGAAGA | 2.28 | 2.27 | 0.393 | 4.55 | 3.63 | 4.99 | 5.02 | 2.93 | 4.41 | 5 | 5.6 | 2.04 | 2.33 | 1.2 | 2.43 | 0.156 | 2.36
14 | CCGAGCAGGTTACGAGGGGGCATTCAGTGCGAAT | 2.35 | 7.31 | 1.46 | 6.07 | 3.01 | 0.89 | 1.95 | 0.464 | 1.36 | 1.69 | 2.54 | 1.34 | 5.19 | 4.97 | 3.16 | 0.223 | 2.22
15 | CCGAGTGGGTTACGAGGGGGCATTCAGTGCGAAT | 2.73 | 6.93 | 0.977 | 5.8 | 3.08 | 1.75 | 2.54 | 0.567 | 1.74 | 3.36 | 3.81 | 1.4 | 4.8 | 5.23 | 2.53 | -0.433 | 1.65
16 | CTATCTAGGTTAAGGGGGTCATTCAGTTTGAAAG | 5.03 | 4.71 | 2.63 | 6.25 | 5.95 | 8.5 | 7.76 | 6.25 | 7.89 | 7.65 | 7.5 | 4.89 | 6 | 13.2 | 6.07 | 2.58 | 3.68
